Where “and” joins values, the source holds several entries; their conditions need not be identical. Identical values can stand only once. The campaign covered roughly 260,000 compounds. About 1,500 (0.58%) were called active. Inconclusive results (about 5%) are left out.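 Rule for the calls: active = inhibition above a set limit at one or more doses, reproduced on every date tested; inconclusive = results disagree between test dates, or hit never tested in dose response; inactive = the rest.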 The list is a sample of the results. Measured potencies and affinities stand elsewhere.
molecular target: Virion infectivity factor (Human immunodeficiency virus type 1 group M subtype B (isolate BH10)) + Virion infectivity factor (Human immunodeficiency virus type 1 group M subtype B (isolate BRU/LAI)) + Virion infectivity factor (Human immunodeficiency virus type 1 group M subtype B (isolate PCV12)) + Virion infectivity factor (Human immunodeficiency virus type 1 group M subtype B (isolate HXB2)) + DNA dC->dU-editing enzyme APOBEC-3G (Homo sapiens) (UniProt P69720+P69721+P69722+P69723+Q9HC16); test: HIV-1 Vif–A3G interaction blockers – biochemical, TR-FRET, GST-Vif 1-94, biotin-A3G peptide, dose response retest, primary screen (AID 1117319); settings: TR-FRET GST-Vif / biotin-A3G peptide binding; hits give high values;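 note: Vif residues 1-94 fused to GST binding biotinylated APOBEC3G peptide 110-148; 0% = full assay without inhibitor and 100% = GST in place of GST-Vif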

inhibition, inactive:
CC(=O)Nc1cccc(N(C)C)c1 6.55%
Cc1cc(NS(C)(=O)=O)c(=O)n(Cc2cccc(C(F)(F)F)c2)c1 0.67%
CSCC(=O)N1CCCC(CNC(=O)c2ccccc2Cl)C1 (centres undefined) -7.52%
COc1ccc(OCCSc2ncccn2)cc1 -7.11%
COC(=O)c1nc(NC(=O)c2ccc(Br)cc2)n[nH]1 23.4%
CCOc1ccc(N(C)S(=O)(=O)c2ccc3[nH]cc(C(=O)NCCOC)c(=O)c3c2)cc1 0.42%
COc1ccc(-c2c(-c3ccc(O)cc3O)n[nH]c2C)cc1OC 6.2%
CCOc1cccc(C2C(C(=O)c3ccc(C)o3)=C(O)C(=O)N2c2nccs2)c1 (centres undefined) -6.71%
O=C(N/N=C/c1ccc(OC(=O)c2ccccc2)c([N+](=O)[O-])c1)c1ccc(O)cc1 2.33%
CCOC(=O)N=Nc1c2ccccc2c2nc3no[nH]c3nc12 8.41%
Cc1ccc2cc(CN(C(=O)c3ccco3)c3cccc(C)c3C)c(=O)[nH]c2c1 -8.5%
C#Cc1ccc([C@@H]2C=C(C(=O)OCC=C)O[C@H](OCc3ccc(CO)cc3)C2)cc1 6.58%
COc1ccc(NC(=O)c2ccc(Br)o2)cc1 6.22%
COc1ccc(NC(=O)/C(C#N)=C/c2ccc3c(c2)n(C)c(=O)n3C)cc1 1.72%
Cc1ccc(NC(=O)/C(C#N)=C/c2ccc(Sc3nc(C)cc(C)n3)o2)cc1 -1.36%
N#C/C(=C/c1ccc(F)cc1)C(N)=S -0.15%
N#C/C(=C\c1ccc(-c2ccc(C(=O)O)cc2)o1)C(=O)Nc1ccc(F)cc1 15.6%
COc1ccc(/C=C(\C#N)C(=O)Nc2ccc3[nH]c(=O)[nH]c3c2)cc1 11.7%
CCOCCCNC(=O)/C(C#N)=C/c1ccc([N+](=O)[O-])o1 26.7%
N#C/C(=C/c1ccc(Br)o1)C(N)=O 10.3%
CC(=O)OC12CC3CC(C1)C(=NO)C(C3)C2 -2.41%
COc1ccc(Cn2cnc3c(NS(C)(=O)=O)c(C)c(C)cc32)cc1 -0.98%
Cc1ccc(-c2nc(CS(=O)CC(=O)NCCN3CCCCCC3)c(C)o2)cc1 (centres undefined) -1.41%
COc1ccc(-n2c(SCC(=O)Nc3ccc(C(=O)O)cc3)nnc2-c2ccccc2)cc1OC 4.7%
O=C(N/N=C/c1cc(Br)c(O)c(Br)c1)c1cccnc1 -0.54%
Cc1cc(C)cc(NC(=O)c2ccc(NC(=O)C3C4CC5OC(=O)C3C5C4)cc2)c1 (centres undefined) -3.35%
CCn1c(C)nnc1SCC(=O)Nc1cccc(C(F)(F)F)c1 -2.71%
CN(C(=O)c1ccc(C#N)cc1)c1nnc(-c2ccccn2)s1 -7.43%
CCc1ccc2nc3c(c(C(=O)O)c2c1)CCC3 23.1%
Cc1ccc2nc3c(c(C(=O)O)c2c1)CCC3 32.8%
Cc1c(C(=O)O)sc(=S)n1CCOc1ccccc1 5.91%
O=C(CCN1CCN(S(=O)(=O)c2ccc(Cl)cc2)CC1)Nc1ccc(F)cc1 1.22%
Cc1cc(O)c(C(C)C)cc1N=Cc1ccccc1O -2.17%
COc1cccc(C=Nc2ccccc2C#N)c1O 14.7%
Cc1cc(O)c(C(C)C)cc1N=Cc1ccc(N(C)C)cc1 12.6%
Cc1cc(O)c(C(C)C)cc1N=Cc1ccccc1[N+](=O)[O-] -2.95%
O=C(CC(O)(c1ccccc1)c1ccccc1)Nc1ccccn1 -5.64%
O=C1Nc2ccccc2C(=O)C1(Cl)Cc1ccccc1 (centres undefined) 2.05%
Cc1ccc(OCC(=O)OCc2nc3scc(-c4ccccc4)c3c(=O)[nH]2)cc1C -11.5%
Cn1c(=O)c2c(nc(SCCCC#N)n2Cc2ccccc2F)n(C)c1=O 5.84%
Cn1c(=O)c2c(nc(SCc3nn[nH]n3)n2Cc2ccccc2F)n(C)c1=O 26.4%
Cc1ccccc1-n1cnc2cc(NCc3cccs3)ccc21 4.79%
COc1ccccc1-n1cnc2cc(NCc3ccccc3O)ccc21 5.69%
COc1ccc(CC(=O)Nc2ccc(S(=O)(=O)Nc3cc(C)nc(C)n3)cc2)cc1OC -3.26%
CC(C)c1ccc(CCNC(=O)CCNC(=O)c2ccc(Br)cc2)cc1 -4.69%
Oc1cccc(C=NCc2ccccc2)c1 -4.5%
Oc1ccccc1C=NCC(O)c1ccccc1 (centres undefined) 22%
COc1cccc(C=NCC(C)N=Cc2cccc(OC)c2O)c1O (centres undefined) 1.39%
Oc1c(Br)cc(Br)cc1C=NCc1ccccc1 -9.44%
COC(=O)c1ccc(C2C(Oc3ccccc3)C(=O)N2CCc2ccc(F)cc2)cc1 (centres undefined) -5.73%
C=CCN(C(=O)CCS(=O)(=O)c1cccc2nsnc12)c1ccccc1 -10%
Cc1ccc(NC(=O)CN2C(=O)NC(C)(c3ccc(Cl)cc3)C2=O)cc1S(=O)(=O)N1CCOCC1 (centres undefined) 19.2%
CC(=O)c1ccc(S(=O)(=O)Nc2ccc(C(=O)NCC(c3cccs3)N3CCOCC3)cc2)cc1 (centres undefined) 3.75%
CC1(C)Cc2cccc(OCC(=O)N3CCN(c4ccccc4F)CC3)c2O1 -1.24%
CN(c1ccccc1)c1nc(-n2ccnc2)nc(-n2ccnc2)n1 -3.98%
c1ccc(N(c2ccccc2)c2nc(-n3ccnc3)nc(-n3ccnc3)n2)cc1 -4.38% and -2.66%
O=C(NCCC1=CCCCC1)c1ccc2c(=O)n3c(nc2c1)CCCCC3 -3.44%
Cc1cc(C)nc(N2CCCC(C(=O)NCc3ccc4c(c3)OCO4)C2)n1 (centres undefined) -5.32%
COc1cc(C)c(NC(=O)COc2cccc3c2OC(C)(C)C3)cc1OC -1.98%
[O-][n+]1onc2c3ccnnc3ccc21 0.24%
Cc1cc2c(ccc3c2no[n+]3[O-])nn1 7.27%
CCOc1ccc(CCNC(=O)c2cccc(S(=O)(=O)N3CCCCC3)c2)cc1OCC -3.3%
O=C(Cn1c(=S)[nH]c2ncccc2c1=O)NCCc1ccccc1 -0.88%
O=C(NCCCN1CCOCC1)c1ccc2c(=O)n(Cc3ccccc3)c(=S)[nH]c2c1 -10.2%
CCOC(=O)C1=C(Cc2ccc(OC)cc2)C(=O)c2ccccc2C1=O 24.3%
CCOC(=O)C1=C(O)c2ccccc2C(=O)/C1=C\c1ccc(CC)cc1 31.5%
CCN(CC)/C(=N\S(=O)(=O)c1ccc(F)cc1)c1ccccc1 3.32%
COCCNC(=S)N1CCCN(c2nc3cc(C)ccc3cc2C#N)CC1 3.12%
Cc1ccc(S(=O)(=O)N(Cc2ccccc2)c2ccccc2C(=O)NCc2cccnc2)cc1 1.8%
O=c1[nH]nc(CNc2ccc(C(F)(F)F)cc2)c2ccccc12 -3.84%
COc1ccc(NCc2n[nH]c(=O)c3ccccc23)cc1 4.49%
CC(NC(=O)COC(=O)c1cc(S(=O)(=O)N2CCOCC2)ccc1F)c1ccccc1 (centres undefined) 4.22%
Cc1ccc(S(=O)(=O)Nc2cccc(C(=O)N3CCC(C(N)=O)CC3)c2)cc1 -11.3%
O=C(CSc1nc2ccccc2c(=O)n1-c1ccccc1Cl)Nc1cccc(S(=O)(=O)N2CCOCC2)c1 12.8%
Cc1cc(C)nc(NS(=O)(=O)c2ccc(NC(=O)c3cc(=O)c4ccccc4o3)cc2)n1 -13.1%
Cc1ccc(C(=O)NC(=S)NNC(=O)COc2ccc([N+](=O)[O-])cc2)cc1 -1.27%
Cc1cc(/C=C2/NC(=O)N(c3ccccc3)C2=O)c(C)n1-c1cccnc1 5.85%
Cc1cc(C=C2C(=O)c3ccccc3C2=O)c(C)n1-c1cccc(C(=O)O)c1 24.6%
Cc1cccc(N2C(=O)CC(N3CCN(c4ccccc4)CC3)C2=O)c1 (centres undefined) 6.83%
Cc1ccccc1N=C1NC(=O)CS1 -1.84%
Cc1ccc(N=C2NC(=O)CS2)cc1 32.9%
CCOC(=O)C(NC(=O)c1cccc(Cl)c1)(Nc1sc2c(c1C(N)=O)CCC2)C(F)(F)F (centres undefined) 30.9%
Nc1nc2nc(-c3ccc(F)cc3)cc(C(F)(F)F)n2n1 12.1%
COc1ccc(NS(=O)(=O)c2cccc(C(=O)NNC(=O)c3cccc(NC(C)=O)c3)c2)cc1 2.28%
COc1ccc(NS(=O)(=O)c2cccc(C(=O)NNC(=O)c3ccccc3O)c2)cc1 9.79%
CCc1ccc(N(C(=O)CNC(=O)c2ccco2)C(C(=O)NCC2CCCO2)c2ccccc2)cc1 (centres undefined) 6.06%
O=C(CCNC(=O)c1ccccc1Cl)Nc1nc(-c2ccccc2Cl)cs1 15.5%
NC(=O)c1ccc(-n2nnnc2SCc2ccccc2)cc1 -2.97%
COC(=O)c1ccccc1-c1ccc(/C=N/NC(N)=O)o1 -4.17%
COC(=O)c1ccccc1-c1ccc(C=O)o1 -12.2%
COc1cc(/C=C(\C#N)c2ccccn2)cc(OC)c1O 7.21%
COc1cc(C(=O)Oc2cccc(C=O)c2)cc(OC)c1OC 8.54%
CCc1ccc(OCc2nnc(SCc3ccc(C(=O)O)cc3)o2)cc1 -1.45%
O=C(O)c1ccc(CSc2nnc(COc3ccccc3)o2)cc1 -5.6%
